# Activity calls are given as the source filed them. Rule for the calls: active = hit-call score of the fitted dose curve at least 0.9, where 1 is the maximum; inactive = score below 0.9.
# Experiments:
# [1] = ATG_ISRE_CIS: Attagene CIS-FACTORIAL HepG2 Assay for human Interferon Regulatory Factor 1 (IRF1) binding to an Interferon-Stimulated Response Element (ISRE) (AID 2282948); details: HepG2 ISRE cis-reporter (Attagene), mRNA transcription readout; actives raise or lower the signal
# Summary of the method: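 Endogenous transcription factor activity read as reporter transcript abundance via RT-PCR and capillary electrophoresis. HepG2 cells transiently transfected, 24 h chemical exposure. Gain or loss fitted against DMSO baseline.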
# [2] = ATG_M_32_CIS: Attagene CIS-FACTORIAL HepG2 Assay for M32 Transcription Factor (Internal Marker) (AID 2282949); details: HepG2 Attagene cis-factorial M32 reporter, mRNA; actives raise or lower the signal;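 note: background control marker of the multiplexed CIS panel rather than a real target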
# Summary of the method: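 HepG2 transfectants (cis-regulated reporter transcription units) dosed 24 h. Reporter mRNA by RT-PCR plus CE, analysed as gain or loss relative to DMSO.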
# [3] = ATG_M_06_CIS: Attagene CIS-FACTORIAL HepG2 Assay for M06 Transcription Factor (Internal Marker) (AID 2282950); details: HepG2 Attagene CIS-FACTORIAL M06 internal marker reporter; actives raise or lower the signal
# Summary of the method: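 Read-out is fluorescence of labelled reporter cDNA fragments resolved by capillary electrophoresis after RT-PCR. Cells: HepG2 carrying transfected cis-promoter reporter units, treated 24 h. Gain or loss of signal fitted relative to DMSO.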
# [4] = biological target: Hypoxia-inducible factor 1-alpha (Homo sapiens) (UniProt Q16665); assay: ATG_HIF1a_CIS: Attagene CIS-FACTORIAL HepG2 Assay for human Hypoxia Inducible Factor 1 (HIF1A) (AID 2282951); details: HepG2 Attagene cis-factorial HIF1a reporter transcription; actives raise or lower the signal
# Chain of Hypoxia-inducible factor 1-alpha (Homo sapiens) (Q16665 whole entry, looked up): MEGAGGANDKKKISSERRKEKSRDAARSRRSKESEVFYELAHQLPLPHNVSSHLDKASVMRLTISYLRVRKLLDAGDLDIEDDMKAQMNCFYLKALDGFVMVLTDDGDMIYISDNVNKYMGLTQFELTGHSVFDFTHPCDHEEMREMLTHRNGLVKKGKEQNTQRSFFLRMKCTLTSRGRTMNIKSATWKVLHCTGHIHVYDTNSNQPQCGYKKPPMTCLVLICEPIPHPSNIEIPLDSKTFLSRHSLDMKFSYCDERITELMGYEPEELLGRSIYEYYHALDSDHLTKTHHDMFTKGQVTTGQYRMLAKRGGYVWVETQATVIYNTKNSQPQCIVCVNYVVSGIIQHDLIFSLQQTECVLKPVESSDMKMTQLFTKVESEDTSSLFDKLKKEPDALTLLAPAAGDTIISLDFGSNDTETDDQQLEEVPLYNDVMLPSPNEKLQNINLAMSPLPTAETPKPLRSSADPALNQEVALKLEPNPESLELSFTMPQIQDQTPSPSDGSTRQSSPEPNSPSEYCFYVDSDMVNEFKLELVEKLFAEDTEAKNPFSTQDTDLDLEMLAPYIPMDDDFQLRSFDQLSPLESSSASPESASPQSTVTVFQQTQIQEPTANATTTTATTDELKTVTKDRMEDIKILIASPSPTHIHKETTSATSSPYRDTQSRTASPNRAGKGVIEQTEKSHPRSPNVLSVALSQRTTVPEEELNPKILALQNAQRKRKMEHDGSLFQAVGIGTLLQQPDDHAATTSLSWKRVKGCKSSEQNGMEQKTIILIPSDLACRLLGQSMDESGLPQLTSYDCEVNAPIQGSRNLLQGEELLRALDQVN
# Summary of the method: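 HepG2 cells transiently transfected with multiplexed cis-promoter reporter units; reporter mRNA read 24 h after dosing by RT-PCR, 6-FAM primer-extension labelling, HpaI digestion and capillary electrophoresis. Bidirectional fit versus DMSO baseline.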
# [5] = biological target: Hepatocyte nuclear factor 6 (Homo sapiens) (UniProt Q9UBC0); assay: ATG_HNF6_CIS: Attagene CIS-FACTORIAL HepG2 Assay for human Hepatocyte Nuclear Factor 6 (HNF6) (AID 2282952); details: HepG2 Attagene cis-factorial HNF6 reporter transcription; actives raise or lower the signal
# Chain of Hepatocyte nuclear factor 6 (Homo sapiens) (Q9UBC0 whole entry, looked up, the tested form may be a part): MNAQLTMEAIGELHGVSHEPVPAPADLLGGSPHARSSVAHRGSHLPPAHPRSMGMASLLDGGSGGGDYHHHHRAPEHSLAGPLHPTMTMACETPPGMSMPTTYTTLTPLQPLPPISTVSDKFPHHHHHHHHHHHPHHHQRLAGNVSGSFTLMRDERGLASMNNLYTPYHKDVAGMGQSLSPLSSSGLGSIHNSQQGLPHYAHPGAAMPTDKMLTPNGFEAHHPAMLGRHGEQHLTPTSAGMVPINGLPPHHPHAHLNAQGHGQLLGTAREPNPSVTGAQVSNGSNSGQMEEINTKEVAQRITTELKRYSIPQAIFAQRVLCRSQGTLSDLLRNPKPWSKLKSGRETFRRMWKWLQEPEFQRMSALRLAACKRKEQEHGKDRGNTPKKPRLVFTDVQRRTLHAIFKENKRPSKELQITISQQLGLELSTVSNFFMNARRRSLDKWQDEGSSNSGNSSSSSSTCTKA
# Summary of the method: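 Twenty-four-hour chemical treatment of reporter-transfected HepG2 cells precedes RNA isolation, DNase-treated reverse transcription and PCR of reporter sequences. Labelled fragments are sized by capillary electrophoresis and fitted bidirectionally versus DMSO.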
# [6] = biological target: Heat shock factor protein 1 (Homo sapiens) (UniProt Q00613); assay: ATG_HSE_CIS: Attagene CIS-FACTORIAL HepG2 Assay for human Heat Shock Transcription Factor 1 (HSE) (AID 2282953); details: HepG2 HSE cis-reporter, Attagene RNA transcription; actives raise or lower the signal
# Chain of Heat shock factor protein 1 (Homo sapiens) (Q00613 whole entry, looked up): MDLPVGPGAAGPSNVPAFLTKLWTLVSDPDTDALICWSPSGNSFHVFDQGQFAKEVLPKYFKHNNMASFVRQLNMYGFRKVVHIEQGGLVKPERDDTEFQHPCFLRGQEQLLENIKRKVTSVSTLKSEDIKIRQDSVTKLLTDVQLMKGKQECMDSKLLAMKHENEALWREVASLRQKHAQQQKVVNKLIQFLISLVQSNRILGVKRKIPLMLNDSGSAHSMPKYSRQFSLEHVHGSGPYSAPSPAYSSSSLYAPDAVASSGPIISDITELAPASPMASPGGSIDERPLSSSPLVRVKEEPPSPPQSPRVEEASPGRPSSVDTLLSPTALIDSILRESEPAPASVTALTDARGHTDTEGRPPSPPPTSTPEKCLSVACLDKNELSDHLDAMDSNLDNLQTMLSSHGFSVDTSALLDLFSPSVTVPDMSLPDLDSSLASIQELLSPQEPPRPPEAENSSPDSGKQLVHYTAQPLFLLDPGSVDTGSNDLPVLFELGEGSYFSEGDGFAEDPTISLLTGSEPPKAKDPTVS
# Summary of the method: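 HepG2, transient MRTU transfection, cis-promoter reporters (endogenous TF activity). 24 h compound. RNA → oligo(dT) RT → PCR → 6-FAM primer extension → HpaI cut → CE. Bidirectional fit vs DMSO.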
# [7] = ATG_MRE_CIS: Attagene CIS-FACTORIAL HepG2 Assay for human Metal Responsive Element (MRE) (AID 2282954); details: HepG2 MRE cis-reporter transcription, Attagene multiplex; actives raise or lower the signal
# Summary of the method: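 Measured here is mRNA induction from an MRE cis-element reporter in HepG2 after 24 h, quantified by fluorescence of labelled RT-PCR products on capillary electrophoresis; gain- and loss-of-signal fits use DMSO as baseline.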
# [8] = ATG_PBREM_CIS: Attagene CIS-FACTORIAL HepG2 Assay for human Phenobarbital-responsive Enhancer Module (PBREM) (AID 2282955); details: HepG2 PBREM cis-reporter, Attagene multiplexed transcription; actives raise or lower the signal
# Summary of the method: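 HepG2 cells transiently transfected with multiple cis-regulated reporter transcription units; endogenous factor activity at the PBREM element measured as reporter mRNA 24 h after dosing, via RT-PCR and capillary electrophoresis of fluorescent fragments; bidirectional fitting versus DMSO.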
# [9] = ATG_GRE_CIS: Attagene CIS-FACTORIAL HepG2 Assay for human Glucocorticoid Response Elements (GRE) (AID 2282947); details: HepG2 GRE cis-reporter, Attagene multiplex mRNA; actives raise or lower the signal
# Summary of the method: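 Fluorescence intensity of reporter-specific cDNA fragments, separated by capillary electrophoresis, provides the signal. Constructs carry cis-regulating promoters in transiently transfected HepG2 liver cells; 24 h incubation; fitting is bidirectional against DMSO.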
Structure (SMILES),outcome [1],outcome [2],outcome [3],outcome [4],outcome [5],outcome [6],outcome [7],outcome [8],outcome [9],AC50 [8],AC50 [7],AC50 [1],AC50 [6],AC50 [4]
O=S1(=O)OC(c2ccc(O)cc2)(c2ccc(O)cc2)c2ccccc21,inactive,inactive,inactive,inactive,inactive,inactive,inactive,inactive,,,,,,
C1=Cc2ccccc2C1,inactive,inactive,inactive,inactive,inactive,inactive,inactive,inactive,,,,,,
CCN(CC)c1ccc(C(=O)c2ccccc2C(=O)O)c(O)c1,,inactive,inactive,inactive,inactive,inactive,inactive,,inactive,1.89 µM (active),,,,
C[Si](C)O[Si](C)(C)O[Si](C)(C)O[Si](C)C,inactive,inactive,inactive,inactive,inactive,inactive,inactive,,,,,,,
O=C(c1ccccc1)C1CCC1,inactive,inactive,,inactive,inactive,,inactive,inactive,inactive,,,,,
CCCCCCCCCCOC(C)=O,inactive,inactive,,inactive,inactive,inactive,inactive,inactive,inactive,,,,,
FC(F)(F)C(=NOCC1OCCO1)c1ccc(Cl)cc1,inactive,inactive,,inactive,inactive,,,inactive,inactive,,100 µM (active),,,
CCOC(=O)CC(C(C)=O)C(C)=O,,inactive,,inactive,inactive,inactive,inactive,inactive,inactive,,,,,
C=C(C)C(=O)OCCOc1ccccc1,inactive,inactive,,inactive,inactive,inactive,inactive,inactive,inactive,,,,,
O=c1c2ccccc2nnn1CCl,inactive,inactive,,inactive,inactive,inactive,inactive,inactive,inactive,,,,,
CCCCC/C=C\C/C=C\CCCCCCCC(=O)OC,,inactive,inactive,inactive,inactive,,inactive,inactive,,,,80.7 µM (active),153 µM (active),
COC(=O)c1c(C)cc(O)c(C)c1O,inactive,inactive,inactive,inactive,inactive,inactive,inactive,,,,,,,
C=C(C)[C@H]1CC=C(C)CC1,inactive,inactive,inactive,inactive,inactive,inactive,inactive,inactive,,,,,,
C=CC(C)(CCC=C(C)C)OC(=O)CC(C)C (stereo not given),,inactive,,inactive,inactive,,,inactive,inactive,,148 µM (active),147 µM (active),155 µM (active),
CCCCC(CC)COC(=O)c1ccccc1O (stereo not given),,inactive,inactive,inactive,inactive,inactive,inactive,inactive,inactive,,,,,
O=c1[nH]c(=O)c2[nH]c(=O)[nH]c2[nH]1,inactive,inactive,,inactive,inactive,inactive,inactive,,inactive,,,,,

Structure (SMILES),outcome [1],outcome [2],outcome [3],outcome [4],outcome [5],outcome [6],outcome [7],outcome [8],outcome [9],AC50 [8],AC50 [7],AC50 [1],AC50 [6],AC50 [4]
Cc1ccc(N)c([N+](=O)[O-])c1,,inactive,,inactive,,inactive,inactive,inactive,inactive,,,,,
C=C[Si](C)(C)O[Si](C)(C)C=C,inactive,inactive,,inactive,,inactive,inactive,,inactive,,,,,
CC1=CC[C@H]2C[C@@H]1C2(C)C,inactive,inactive,inactive,inactive,inactive,inactive,inactive,,,,,,,
CNC(=S)N(C)C,,inactive,inactive,inactive,inactive,inactive,inactive,inactive,inactive,,,,,
c1cc(C(c2ccc(OCC3CO3)cc2)C(c2ccc(OCC3CO3)cc2)c2ccc(OCC3CO3)cc2)ccc1OCC1CO1 (stereo not given),,inactive,inactive,inactive,inactive,,,inactive,inactive,,50.2 µM (active),,56.5 µM (active),
CC(C)CCCC(C)CC=O (stereo not given),inactive,inactive,inactive,inactive,inactive,inactive,inactive,,,,,,,
C=C(C)[C@@H]1CCC2=CCC[C@@H](C)[C@]2(C)C1,inactive,inactive,inactive,inactive,inactive,inactive,,,,,155 µM (active),,,
O=C(C=Cc1ccccc1)OCc1ccccc1,,inactive,inactive,inactive,inactive,inactive,inactive,inactive,inactive,,,,,
O=C1CCCC(=O)O1,inactive,inactive,inactive,inactive,inactive,inactive,inactive,,,,,,,
C=C[Si](OC(C)=O)(OC(C)=O)OC(C)=O,,inactive,inactive,inactive,inactive,inactive,inactive,,inactive,,,,,
CC=CC(=O)N(CC)c1ccccc1C,,inactive,,,inactive,,inactive,inactive,inactive,,,,,
CN(C)c1ccc(C(=N)c2ccc(N(C)C)cc2)cc1,,inactive,inactive,,inactive,,,,inactive,7.5 µM (active),6.69 µM (active),,,0.816 µM (active)
CC1(C)O[C@@H]2C[C@H]3[C@@H]4C[C@H](F)C5=CC(=O)CC[C@]5(C)[C@H]4[C@@H](O)C[C@]3(C)[C@]2(C(=O)CO)O1,inactive,inactive,inactive,inactive,inactive,inactive,inactive,,,,,,,
CCC(CC)C(=O)O,inactive,inactive,,inactive,inactive,inactive,inactive,inactive,inactive,,,,,
CC(C)=CCC[C@H](C)CCO,inactive,inactive,inactive,inactive,inactive,inactive,inactive,,,,,,,
CCCCCCCCCCCCCOP(=O)(O)O,inactive,inactive,,inactive,inactive,inactive,inactive,inactive,inactive,,,,,

# — PubChem BioAssay (EPA / NIEHS)
